Experimental data reported in PubChem BioAssay (NCI).
About 79,000 compounds went through this panel and 15% of them were active in at least one assay; those are over-represented in the sample as a whole. Activity calls are given as the source filed them. No stated cut-off is given here; in the data, active means growth inhibition above about 70%; inactive means the rest. Where a SMILES comes first, the peptide text is derived from it. [ ]: non-standard residue; d: D form. The star is where a group is joined. Cbz = O=C(OCc1ccccc1)*; Nva = CCC[CH](N)C(=O)O

Assays:
[1] = NCI Yeast Anticancer Drug Screen. Data for the rad50 strain (AID 155);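 further: 0% = growth of vehicle-only cultures of the same strain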; conditions: S. cerevisiae rad50 strain growth inhibition; at 50.0 µM; hits give high values
Outline: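 Inhibition values express reduced yeast growth in compound-treated cultures relative to vehicle-treated controls.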

[2] = NCI Yeast Anticancer Drug Screen. Data for the mec2-1 strain (AID 157); conditions: S. cerevisiae mec2-1 strain, at 50.0 µM, hits give high values
Outline: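 Mutant yeast (mec2-1) grown with compound; growth inhibition relative to vehicle control reported.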

[3] = NCI Yeast Anticancer Drug Screen. Data for the sgs1 mgt1 strain (AID 161);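 further: 0% = growth of cultures given vehicle only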; conditions: S. cerevisiae sgs1 mgt1 strain, at 50.0 µM, hits give high values
Outline: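 Growth of a repair-deficient yeast mutant was monitored after compound treatment and expressed as inhibition relative to vehicle-treated cultures.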

[4] = NCI Yeast Anticancer Drug Screen. Data for the cln2 rad14 strain (AID 165);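 further: 0% = growth equal to vehicle treated cultures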; conditions: S. cerevisiae cln2 rad14 strain, at 50.0 µM, hits give high values
Outline: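 Readout is yeast growth inhibition versus vehicle-treated controls, using a strain with cln2 and rad14 alterations exposed to compound.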

[5] = NCI Yeast Anticancer Drug Screen. Data for the bub3 strain (AID 167); conditions: S. cerevisiae bub3 mutant strain, at 50.0 µM, hits give high values
Outline: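 Steps: expose the mutant yeast strain to compound; grow alongside vehicle-treated cultures; measure growth; express inhibition against the vehicle cultures.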

[6] = NCI Yeast Anticancer Drug Screen. Data for the mlh1 rad18 strain (AID 175); conditions: S. cerevisiae mlh1 rad18 strain growth inhibition; at 50.0 µM; hits give high values
Outline: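 Genetically defined yeast (DNA repair-deficient) exposed to compounds; growth inhibition determined relative to vehicle.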

Measured: growth inhibition

CCOC(=O)c1c(N)sc2c1C(C(=O)OCC)CCCC2 (stereo not drawn)
inactive: [1] -11.1% | [2] 7.5% | [3] 27.3% | [4] -16.2% | [5] 37.5% | [6] 38.2%

Cc1cc(=O)[nH]c(N/N=C/c2ccco2)n1
inactive: [1] -20.8% | [2] -48.8% | [3] -16.8% | [4] 6.75% | [5] -33.8% | [6] -15.3%

CCOC(=O)/C=C/SCCC(=O)OC
inactive: [1] 37.3% | [2] 21.9% | [3] 7.9% | [4] 12.4% | [5] 15% | [6] 40.8%

CC(=O)/C=C/C=C/c1ccco1
inactive: [1] -0.85% | [2] 1.3% | [3] 9.15% | [4] -9.7% | [5] 10.4% | [6] 11.6%

C/C=C\COC(=O)C(C)OC(=O)OCC (stereo not drawn)
inactive: [1] 14.2% | [2] 11.8% | [3] 4.85% | [4] 5.75% | [5] -0.65% | [6] 0.5%

CSc1ccc(NC(=O)c2ccc([N+](=O)[O-])cc2)cc1
inactive: [1] -1.1% | [2] 5.6% | [3] 10.3% | [4] -13.3% | [5] 25.9% | [6] 3.05%

CCOc1c(CNC(=O)CCl)cc(N)cc1CNC(=O)CCl
inactive: [1] 6.45% | [2] 3.4% | [3] -14% | [4] 10.8% | [5] 2.1% | [6] -10.3%

Cc1ccc(N=C(C(=O)c2ccccc2)C(Nc2ccc(C)cc2)C(=O)c2ccccc2)cc1 (stereo not drawn)
inactive: [1] 23.8% | [2] 3.25% | [3] 17.8% | [4] 20.8% | [5] -3.7% | [6] 10.7%

O=C(C(=Nc1ccccc1)C(=Nc1ccccc1)C(=O)c1ccccc1)c1ccccc1
inactive: [2] 32.1% | [3] 55.2% | [4] 8.5% | [5] 15.3% | [6] 37%
active: [1] 78.8%

CCCC(C)OS(=O)(=O)c1ccc(C)cc1 (stereo not drawn)
inactive: [1] 13% | [2] -6.55% | [3] 0.75% | [4] -36.5% | [5] 8.85% | [6] 5.05%

CCCCOCN(COCCCC)CC(C)(C)C
inactive: [1] 20.9% | [2] 14.7% | [3] -10.8% | [4] 14.7% | [5] 19.4% | [6] 19.3%

CCOC(=O)C1=C(O)C(=O)c2ccoc2C1=O
inactive: [1] -52.9% | [2] -35.2% | [3] -58% | [4] -7.15% | [5] -32.5% | [6] -32%

CC1=C(c2ccccc2)C(c2ccccc2)c2ccccc21 (stereo not drawn)
active: [6] 85.6%
inactive: [1] 17.3% | [2] 26.7% | [3] 33.6% | [4] 51.4% | [5] 54.4%

CNC1C(O)C(OC2C(N)CC(N)C(OC3OC(CN)=CCC3N)C2O)OCC1(C)O (stereo not drawn)
inactive: [1] -17.3% | [2] -43.3% | [3] -34.1% | [4] -15.6% | [5] -25.8% | [6] -5.15%

CCCC(NC(=O)OCc1ccccc1)C(=O)NC(CO)C(=O)O (stereo not drawn) (Cbz-[Nva]-Ser-OH; configuration not given here)
inactive: [1] 24.6% | [2] 4.15% | [3] 9.05% | [4] 26.6% | [5] 8.25% | [6] 8.05%

Nc1nc(SCC(=O)O)nc2nc[nH]c12
inactive: [1] -0.15% | [2] 3.15% | [3] -13.3% | [4] -32% | [5] -7.5% | [6] 4.95%

CN(CC(=O)O)Cc1oc(CO)cc(=O)c1O
inactive: [1] -9.45% | [2] -9.5% | [3] -6.1% | [4] -37.5% | [5] -40% | [6] -14.3%

CC(C)OP(=O)(OC(C)C)c1ccc2c(c1)OCCOCCOCCOCCO2
inactive: [1] -2.9% | [2] -11.3% | [3] 9.2% | [4] 4.2% | [5] -0.15% | [6] 21.4%

C/C(=C/C(=O)Nc1ccc2ccccc2c1)Nc1ccc2ccccc2c1
inactive: [1] -5.4% | [2] 6.65% | [3] 5.9% | [4] -8.95% | [5] 10.4% | [6] -15.1%

CC(C)(O)C(O)COc1c2c(cc3oc(=O)ccc13)OCO2 (stereo not drawn)
inactive: [1] 26.3% | [2] 3.5% | [3] 18.9% | [4] -1.35% | [5] 31.9% | [6] 25.6%

Cc1n[nH]c(=S)n1C
inactive: [1] -25.2% | [2] -6.05% | [3] -4.25% | [4] -23.2% | [5] 8.55% | [6] 12.8%

O=[N+]([O-])/C(C(Cl)=C(Cl)Cl)=C(\SCc1ccccc1)N1CCCCC1
inactive: [1] -25.6% | [2] -8.1% | [3] 6.75% | [4] 19.4% | [5] 31.7% | [6] 14.6%

CSc1nc(=O)cnn1C
inactive: [1] -22.3% | [2] -8.6% | [3] -15.6% | [4] -0.5% | [5] -49.2% | [6] -5.35%

O=C(Nc1ccc(F)c([N+](=O)[O-])c1)Nc1ccccc1C(F)(F)F
inactive: [1] 3.95% | [2] 29.6% | [3] 33.8% | [4] -3.5% | [5] 31.3% | [6] 25.8%

COc1ccc(/C=C/C(=O)c2c(-c3ccccc3)nn(C)c(=O)c2N2CCCCC2)cc1
inactive: [1] 7.8% | [2] -8.5% | [3] -10.8% | [4] 26.5% | [5] 7.05% | [6] 1.7%

c1ccc2c(c1)N=C(NNC1=Nc3ccccc3SC1)CS2
inactive: [1] 2.35% | [2] -2.85% | [3] 2.4% | [4] -0.55% | [5] 1.25% | [6] 0.65%

C=CCOc1cc(NC(=S)c2ccoc2C)ccc1OC
inactive: [1] -17.4% | [2] -3.15% | [3] -10% | [4] -2.7% | [5] -3.35% | [6] -52.9%

CC1(C)C[C@@H]2C1CCC1(C)CC2(O)CC[C@H]1O (stereo partly drawn)
inactive: [1] -23.6% | [2] -35% | [3] -24.8% | [4] 14.4% | [5] 2.3% | [6] -17.9%

O=[N+]([O-])c1cccc(C=NC23CC4CC(CC(C4)C2)C3)c1
inactive: [1] -2.15% | [2] 7.45% | [3] -29.6% | [4] 28.7% | [5] 30.1% | [6] -4.15%

Nc1ncnc2c1ncn2C1CC(O)C(COP(=O)(O)O)O1 (stereo not drawn)
inactive: [1] 0.15% | [2] -4.65% | [3] 0.85% | [4] -23.4% | [5] 0.45% | [6] 4.7%

Cn1ccc2c3ccn(C)c3ccc21
inactive: [1] -15.8% | [2] 9.4% | [3] -5.25% | [4] 56.7% | [5] -19.9% | [6] 23.1%

O/N=C1\CC2(N3CCOCC3)CCC1(c1ccccc1)CC2
inactive: [1] 11.5% | [2] -12.3% | [3] 54.1% | [4] 20.9% | [5] 38% | [6] 11.9%

O=C1CC2(CCc3ccccc32)C(=O)N1CN1CCN(c2ccccn2)CC1 (stereo not drawn)
inactive: [1] 0.55% | [2] 3.5% | [3] -10% | [4] -9.15% | [5] -1.9% | [6] 18.1%

CN(C)/C=C/c1ccnc2c1C(=O)c1ccccc1C2=O
inactive: [4] 67.8%
active: [1] 83.7% | [2] 90.5% | [3] 73.3% | [5] 75.5% | [6] 92.7%

CCOC(=O)CCC(C)=O
inactive: [1] 22.8% | [2] 11.2% | [3] 14.9% | [4] 20.5% | [5] 14.7% | [6] 11%

CC[N+](C)(CC)CCOC(=O)C(c1ccccc1)C(O)C1CC=CCC1 (stereo not drawn)
inactive: [1] 7.15% | [2] -6.3% | [3] -5.65% | [4] -30.6% | [5] -1.45% | [6] 2.3%

CN(CCNC(=O)NCCCCCCNC(=O)NCCN(C)c1ccccc1)c1ccccc1
inactive: [1] -6% | [2] -44% | [3] -6.7% | [4] -33.2% | [5] 3.45% | [6] -5.05%

O=[N+]([O-])c1ccc(N/N=C(/c2ccccc2)C2CCCC2)c([N+](=O)[O-])c1
inactive: [1] 11.4% | [2] 18.6% | [3] 12.8% | [4] 7.9% | [5] 11.9% | [6] 12.9%

C=CCOC(=O)C(F)(F)F
inactive: [1] 0.15% | [2] -4.25% | [3] -0.7% | [4] 4.35% | [5] 6.85% | [6] -1.4%

Cc1ccc2ccccc2c1CC(=O)O
inactive: [1] 28.8% | [2] 36.6% | [3] 31.5% | [4] 31.7% | [5] 38.8% | [6] 39.2%

O=C(O)COc1cc([N+](=O)[O-])c(Cl)cc1Cl
inactive: [1] 7.75% | [2] -11.9% | [3] 18.6% | [4] 15.6% | [5] -1.4% | [6] 20.6%

O=C1CCC(C(=O)Nc2ccc(Cl)cc2Cl)N1 (stereo not drawn)
inactive: [1] -0.15% | [2] 3.3% | [3] 7.2% | [4] 42.4% | [5] 3.45% | [6] 8.75%

C=CCSc1nc2ccc(NCn3c(=S)sc4cc([N+](=O)[O-])ccc43)cc2s1
inactive: [1] 12.6% | [2] 14.4% | [3] 30.9% | [4] 14% | [5] 3.4% | [6] 31.9%
